The structures appear in SMILES notation. “And” between values parts separate entries of the source, which are not always exact repeats. Identical values can stand only once. Results filed as inconclusive are left out. The source made the active and inactive calls. Unless noted, calls come from the whole dose curve; as a rule, active = well fitted curve in the direction sought with a large enough effect; inconclusive = small, poorly fitted or top-dose-only effect, or another doubt; inactive = no such curve, though single readings can be large; an effect the other way counts as inactive or inconclusive. Some results are limits rather than exact numbers.

Assay [1] in a line: Cell Viability - SK-N-SH (AID 435; calls by dose curve;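 note: potency is the fitted concentration of half-maximal effect; compound exposure lasted 40 h at 37 °C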). The following applies: SK-N-SH neuroblastoma cell viability qHTS. The gist of the method:
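Cells seeded at 1500 per well and incubated 5 hr at 37 °C. Compound added, then 40 hr at 37 °C. CellTiter-Glo added, 20 min at room temperature, luminescence read.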
(Quantitative high-throughput screening tests each substance at several concentrations.)

Assay [2] is described as follows: Cell Viability - N2a (AID 540).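 Note: cells exposed to compound for 40 h at 37 °C; plate controls were DMSO alone for no effect and tamoxifen control for full effect; nearly all actives have a fitted effect of over 45% in size.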 The following applies: N2a mouse neuroblastoma cell viability; series mostly up to 92.2 µM. The method in brief:
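First, 1500 N2a cells per well incubate 5 hr at 37 °C; next, compounds are added and incubated 40 hr at 37 °C; finally CellTiter-Glo is added and luminescence read after 20 min, with AC50 derived by Hill modeling.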

A short description of assay [3]: Cell Viability - NIH 3T3 (AID 541).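 Note: cells exposed to compound for 40 hours; plate controls were DMSO alone for no effect and tamoxifen positive control for full effect; nearly all actives have a fitted effect of over 25% in size.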 The note with it: NIH 3T3 cell viability, qHTS; series mostly up to 92.2 µM. The gist of the method:
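AC50 values reflect concentration-dependent loss of intracellular ATP in NIH 3T3 cells after 40 hr treatment in complete culture medium, quantified by luciferase-based luminescence.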

Assay [4] in a line: Cell Viability - HUV-EC-C (AID 542).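 Note: cells exposed to compound for 40 hours; % is set by controls: 0 for no effect and ±100 for the full control effect; nearly all actives have a fitted effect of over 35% in size.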 The following applies: HUV-EC-C endothelial cell viability, qHTS; series mostly up to 92.2 µM. The method in brief: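 Decrease in cellular ATP, quantified by luciferase luminescence, reflects toxicity in normal human vascular endothelial HUV-EC-C cells given compound for 40 hr in complete culture medium. Values are AC50s from concentration-response curves.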

The nature of assay [5]: Cell Viability - H-4-II-E (AID 543).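 Note: cells exposed to compound for 40 hours; % is set by controls: 0 for no effect and ±100 for the full control effect; nearly all actives have a fitted effect of over 35% in size.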 The note with it: H-4-II-E rat hepatoma viability; series mostly up to 92.2 µM. The gist of the method: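 Here, cytotoxicity is measured in the rat hepatoma line H-4-II-E as loss of intracellular ATP after 40 hr compound treatment, detected by luciferase luminescence.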
A short description of assay [6]: Cell Viability - SH-SY5Y (AID 544).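 Note: cells exposed to compound for 40 hours; 0% = DMSO alone and -100% = 100 µM tamoxifen; nearly all actives have a fitted effect of over 55% in size.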 The following applies: SH-SY5Y neuroblastoma cell viability; series mostly up to 92.2 µM. The gist of the method: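 Cytotoxicity is scored as a concentration-dependent fall in intracellular ATP in human SH-SY5Y cells treated 40 hr in complete culture medium. Potency is expressed as AC50 from a Hill equation fit.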
Assay [7] is described as follows: Cell Viability - Renal Proximal Tubule (AID 545).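 Note: cells exposed to compound for 40 hours; 0% = DMSO only and -100% = 100 µM tamoxifen; nearly all actives have a fitted effect of over 40% in size.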 The note with it: renal proximal tubule cells viability, primary cells of rat origin; series mostly up to 91.7 µM. The gist of the method:
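Cytotoxicity is scored as a concentration-dependent drop in cellular ATP in primary rat renal proximal tubule cells exposed for 40 hr. AC50 derives from Hill modelling.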

Assay [8] in a line: Cell Viability - Mesenchymal (AID 546).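 Note: cells exposed to compound for 40 hours before reading; 0% = DMSO only and -100% = 100 µM tamoxifen.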 The following applies: mesenchymal cells viability, qHTS; series mostly up to 91.7 µM. The method in brief: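 Human kidney mesenchymal cells from normal renal glomeruli, 1000 cells/well, rested 5 hr at 37 °C, then treated 40 hr at 37 °C in complete medium. Cellular ATP read by CellTiter-Glo luminescence; AC50 from Hill-equation fits.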

For assay [9], the target named is Peroxisome proliferator-activated receptor gamma (Homo sapiens) (UniProt P37231). The experiment in a line: qHTS assay for small molecule agonists of peroxisome proliferator-activated receptor gamma signaling (AID 588536; active = well fitted curve in the direction sought with a large enough effect in the signal ratio, with a control signal flat, not every such curve was filed as active; the % refers to the signal ratio;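 note: 0% = DMSO basal wells and 100% = rosiglitazone at 2 µM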). The note with it: HEK293 PPARg-UAS-bla, beta-lactamase ratio, 16 h, percent of rosiglitazone response, DMSO as zero; series mostly up to 76.7 µM. The method in brief:
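PPAR-gamma-UAS-bla HEK293 cells in medium with 1% charcoal/dextran-treated FBS were exposed to compounds for 16 h at 37 C. Beta-lactamase activity was read with CCF4 substrate (405 nm excitation, 460/530 nm emission).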

Assay [10] deals with Vitamin D3 receptor (Homo sapiens) (UniProt P11473). Nature of the assay: qHTS assay for small molecule antagonists of vitamin D receptor signaling (AID 588541; calls by dose curve;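 note: receptor activated by calcitriol during compound treatment; % is set by controls: 0 for no effect and ±100 for the full control effect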). The note with it: HEK293T VDR-UAS-bla, beta-lactamase ratio, antagonist mode; series mostly up to 76.7 µM. The method in brief: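 VDR-UAS-bla HEK293T cells in 2% charcoal-stripped FBS were stimulated with 1-alpha,25-dihydroxyvitamin D3 (3 nM final) plus compound for 16 h at 37 C. The beta-lactamase CCF4 readout was normalized to 50 nM agonist and DMSO, and Hill fits gave IC50.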
Vitamin D3 receptor (Homo sapiens), sequence (P11473 whole entry, looked up): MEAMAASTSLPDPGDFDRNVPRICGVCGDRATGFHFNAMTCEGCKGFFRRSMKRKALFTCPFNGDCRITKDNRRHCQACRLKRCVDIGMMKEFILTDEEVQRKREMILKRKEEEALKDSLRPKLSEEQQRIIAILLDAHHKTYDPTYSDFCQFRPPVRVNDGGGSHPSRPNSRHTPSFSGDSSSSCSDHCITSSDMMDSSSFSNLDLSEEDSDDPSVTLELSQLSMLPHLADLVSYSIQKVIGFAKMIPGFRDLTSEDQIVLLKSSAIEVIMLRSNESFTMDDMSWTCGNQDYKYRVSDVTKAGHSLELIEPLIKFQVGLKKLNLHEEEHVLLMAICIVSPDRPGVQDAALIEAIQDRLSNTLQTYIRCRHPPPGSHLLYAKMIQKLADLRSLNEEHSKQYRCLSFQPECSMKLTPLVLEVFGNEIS

For assay [11] the target is unchanged. The experiment in a line: qHTS assay for small molecule agonists of vitamin D receptor signaling (AID 588543; calls by dose curve;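 note: 0% = DMSO basal and 100% = reference agonist control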). The following applies: HEK293T VDR-UAS-bla, beta-lactamase ratio, 16 h; series mostly up to 76.8 µM. The method in brief:
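qHTS in agonist mode: compound titrations stimulate a VDR-driven β-lactamase reporter in HEK293T cells over 16 h at 37 °C. Response normalized to 50 nM 1α,25-dihydroxyvitamin D3 = 100%, DMSO = 0%; Hill fitting gives EC50 and maximal response.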

A short description of assay [12]: qHTS assay for small molecule agonists of retinoid X receptor alpha signaling (AID 588544; calls by dose curve). The following applies: HEK293T RXRa-UAS-bla, beta-lactamase reporter, 18 h; 530 nm emission.
Assay [13] has as its target Retinoic acid receptor RXR-alpha (Homo sapiens) (UniProt P19793). The assay is described as above. The following applies: HEK293T RXRa-UAS-bla, beta-lactamase reporter, 18 h; series mostly up to 76.7 µM.
In assay [14] the target is Thyroid hormone receptor beta (Homo sapiens) (UniProt P10828). The experiment in a line: qHTS assay for small molecule agonists of thyroid hormone receptor beta signaling (AID 588545; calls by dose curve;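 note: 0% = DMSO only and 100% = 10 nM T3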). The following applies: TR-UAS-bla GripTite HEK 293, beta-lactamase ratio, agonist mode, 18 h, percent of T3 response, DMSO as zero; series mostly up to 76.7 µM. The gist of the method:
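Stimulation of a TR-driven beta-lactamase reporter was quantified in GripTite HEK 293 cells. Compound series ran for 18 hrs; curves were normalized to T3 and DMSO controls and fitted to yield EC50.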

Assay [15] is described as follows: qHTS assay for small molecule antagonists of retinoid X receptor alpha signaling (AID 588546; active = well fitted inhibition curve with a large enough effect in the signal ratio, with a control signal flat, not every such curve was filed as active; the % refers to the signal ratio;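 note: cells stimulated with 9-cis-retinoic acid as agonist; % is set by controls: 0 for no effect and ±100 for the full control effect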). The following applies: HEK293T RXRa-UAS-bla, beta-lactamase ratio, antagonist mode; measured here: W530 green channel, cytotoxicity proxy. The gist of the method: (§1)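 Beta-lactamase reporter inhibition, read as CCF4 fluorescence ratio (ex 405, em 460/530 nm) after 2 h at RT. HEK293T UAS-bla cells, 2500/well, were stimulated with 9-cis-RA at 500 or 100 nM final alongside test compound for 18 h at 37 C.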

For assay [16], the target named is Retinoic acid receptor RXR-alpha (Homo sapiens) (UniProt P19793). Described as above. The note with it: HEK293T RXRa-UAS-bla, beta-lactamase ratio, antagonist mode. The method in brief:
as §1

In assay [17] the target is Thyroid hormone receptor beta (Homo sapiens) (UniProt P10828). The experiment in a line: qHTS assay for small molecule antagonists of thyroid hormone receptor beta signaling (AID 588547; active = well fitted inhibition curve with a large enough effect in the signal ratio, with a control signal flat, not every such curve was filed as active; the % refers to the signal ratio;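 note: cells stimulated with 0.4 nM T3 agonist during compound exposure; % is set by controls: 0 for no effect and ±100 for the full control effect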). The note with it: TR-UAS-bla HEK293, beta-lactamase ratio, antagonist mode, 18 h. The method in brief: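 TR-UAS-bla GripTite HEK293 cells in 2% charcoal/dextran FBS medium; compounds 0.59 nM to 92 uM with T3 at 0.4nM final, 18 h at 37 C. Beta-lactamase read by CCF4 fluorescence (460/530 nm); Hill fits gave IC50 and efficacy.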
Thyroid hormone receptor beta (Homo sapiens), sequence (P10828 whole entry, looked up): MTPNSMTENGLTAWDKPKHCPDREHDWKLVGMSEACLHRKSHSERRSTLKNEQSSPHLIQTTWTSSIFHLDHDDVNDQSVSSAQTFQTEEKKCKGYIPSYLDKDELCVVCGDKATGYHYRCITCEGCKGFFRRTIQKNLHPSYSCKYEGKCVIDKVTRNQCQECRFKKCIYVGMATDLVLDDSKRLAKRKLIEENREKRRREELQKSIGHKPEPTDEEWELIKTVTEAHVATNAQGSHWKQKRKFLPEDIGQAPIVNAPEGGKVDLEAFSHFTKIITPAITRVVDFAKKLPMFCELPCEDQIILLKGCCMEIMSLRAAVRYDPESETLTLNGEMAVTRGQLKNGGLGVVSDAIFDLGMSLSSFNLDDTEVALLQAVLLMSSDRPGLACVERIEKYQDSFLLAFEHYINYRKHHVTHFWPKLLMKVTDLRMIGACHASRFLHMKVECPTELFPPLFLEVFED

The target in assay [18] is Voltage-gated inwardly rectifying potassium channel KCNH2 (Homo sapiens) (UniProt Q12809). The experiment in a line: qHTS Assay for Small Molecule Inhibitors of the Human hERG Channel Activity (AID 588834).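 Note: top concentration of the series differs between compounds; % is set by controls: 0 for no effect and ±100 for the full control effect; lower thallium flux fluorescence means stronger hERG block; nearly all actives have a fitted effect of over 50% in size.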 The note with it: U2OS BacMam hERG, FluxOR thallium flux fluorescence; series mostly up to 46.1 µM. The gist of the method: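 Measured: FluxOR fluorescence after thallium stimulation in U2OS cells transduced with hERG by baculovirus. Compounds pre-incubated around 10 min; medium Opti-MEM with 2% FCS. AC50 from Hill equation.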
Voltage-gated inwardly rectifying potassium channel KCNH2 (Homo sapiens), sequence (Q12809 whole entry, looked up): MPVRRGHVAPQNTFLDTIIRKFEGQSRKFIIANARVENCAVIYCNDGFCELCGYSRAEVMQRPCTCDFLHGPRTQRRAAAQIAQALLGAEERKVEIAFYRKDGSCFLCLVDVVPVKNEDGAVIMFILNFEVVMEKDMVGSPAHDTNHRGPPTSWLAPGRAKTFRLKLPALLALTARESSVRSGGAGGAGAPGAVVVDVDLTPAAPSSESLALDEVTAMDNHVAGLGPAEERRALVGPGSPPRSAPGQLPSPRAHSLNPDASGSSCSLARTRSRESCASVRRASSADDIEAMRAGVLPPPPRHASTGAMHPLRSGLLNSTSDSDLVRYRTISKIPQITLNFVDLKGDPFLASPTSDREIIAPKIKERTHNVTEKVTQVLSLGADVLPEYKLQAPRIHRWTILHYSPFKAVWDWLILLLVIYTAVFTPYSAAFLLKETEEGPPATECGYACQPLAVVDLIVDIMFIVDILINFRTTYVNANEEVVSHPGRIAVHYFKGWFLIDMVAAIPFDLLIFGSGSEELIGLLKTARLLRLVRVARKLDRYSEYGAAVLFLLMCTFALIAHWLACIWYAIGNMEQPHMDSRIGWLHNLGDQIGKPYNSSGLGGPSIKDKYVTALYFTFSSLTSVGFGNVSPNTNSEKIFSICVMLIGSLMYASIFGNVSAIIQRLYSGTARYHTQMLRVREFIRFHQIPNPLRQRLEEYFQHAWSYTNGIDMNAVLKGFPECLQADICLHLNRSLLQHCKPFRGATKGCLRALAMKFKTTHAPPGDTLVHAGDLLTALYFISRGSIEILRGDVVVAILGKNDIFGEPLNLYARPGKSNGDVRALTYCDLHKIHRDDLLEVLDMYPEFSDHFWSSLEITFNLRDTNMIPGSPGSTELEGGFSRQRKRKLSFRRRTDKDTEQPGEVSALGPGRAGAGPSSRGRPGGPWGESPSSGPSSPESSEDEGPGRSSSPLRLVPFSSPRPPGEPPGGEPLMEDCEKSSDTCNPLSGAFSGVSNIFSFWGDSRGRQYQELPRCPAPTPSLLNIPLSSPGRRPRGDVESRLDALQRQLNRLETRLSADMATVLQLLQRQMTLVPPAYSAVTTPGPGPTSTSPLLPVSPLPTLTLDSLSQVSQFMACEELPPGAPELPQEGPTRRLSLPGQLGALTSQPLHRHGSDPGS

Assay [19] in a line: qHTS assay for small molecule disruptors of the mitochondrial membrane potential - 1 hr assay (AID 651754; calls by dose curve; note: % is set by controls: 0 for no effect and ±100 for the full control effect; nearly all actives have a fitted effect of over 35% in size). The following applies: series mostly up to 92.2 µM. The method in brief: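 Steps: seed HepG2 cells and let attach overnight; pin-transfer compound or vehicle; incubate 1 hr at 37C; add Mito-MPS dye for 30 min; read two-channel fluorescence for monomer and aggregate forms.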

The target in assay [20] is Nuclear receptor subfamily 1 group I member 2 (Rattus norvegicus) (UniProt Q9R1A7). The experiment in a line: qHTS assay for small molecule activators of the rat pregnane X receptor (rPXR) signaling pathway (AID 651751; call rule not given here; note: 0% is about no effect). The note with it: rPXR reporter cells, luciferase (One-Glo), 24 h.
Nuclear receptor subfamily 1 group I member 2 (Rattus norvegicus), sequence (Q9R1A7 whole entry, looked up): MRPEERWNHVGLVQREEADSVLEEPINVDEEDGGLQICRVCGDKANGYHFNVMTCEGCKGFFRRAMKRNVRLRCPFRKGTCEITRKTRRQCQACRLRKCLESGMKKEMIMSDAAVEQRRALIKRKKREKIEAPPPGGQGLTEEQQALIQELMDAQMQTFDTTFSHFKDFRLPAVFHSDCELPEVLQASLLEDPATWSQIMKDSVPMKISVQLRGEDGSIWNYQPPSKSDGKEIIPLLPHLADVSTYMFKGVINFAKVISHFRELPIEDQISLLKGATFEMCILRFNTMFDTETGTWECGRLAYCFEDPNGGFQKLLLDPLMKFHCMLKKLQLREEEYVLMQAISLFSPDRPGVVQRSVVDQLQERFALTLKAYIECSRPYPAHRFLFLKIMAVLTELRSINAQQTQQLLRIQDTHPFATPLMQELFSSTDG

Retinoic acid receptor RXR-alpha (Homo sapiens), sequence (P19793 whole entry, looked up): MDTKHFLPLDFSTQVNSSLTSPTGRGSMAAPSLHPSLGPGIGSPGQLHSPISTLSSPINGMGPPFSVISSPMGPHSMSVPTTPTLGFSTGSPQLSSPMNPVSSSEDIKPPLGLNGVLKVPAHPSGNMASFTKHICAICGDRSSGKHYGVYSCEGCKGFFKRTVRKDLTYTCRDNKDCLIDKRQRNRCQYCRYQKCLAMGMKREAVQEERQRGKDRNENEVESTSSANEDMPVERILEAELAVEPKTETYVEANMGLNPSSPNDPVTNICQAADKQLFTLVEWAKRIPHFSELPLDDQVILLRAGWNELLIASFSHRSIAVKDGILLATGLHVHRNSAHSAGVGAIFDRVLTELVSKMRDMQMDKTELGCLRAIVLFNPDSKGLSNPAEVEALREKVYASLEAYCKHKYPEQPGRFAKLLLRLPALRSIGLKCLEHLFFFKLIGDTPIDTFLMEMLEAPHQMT
Peroxisome proliferator-activated receptor gamma (Homo sapiens), sequence (P37231 whole entry, looked up): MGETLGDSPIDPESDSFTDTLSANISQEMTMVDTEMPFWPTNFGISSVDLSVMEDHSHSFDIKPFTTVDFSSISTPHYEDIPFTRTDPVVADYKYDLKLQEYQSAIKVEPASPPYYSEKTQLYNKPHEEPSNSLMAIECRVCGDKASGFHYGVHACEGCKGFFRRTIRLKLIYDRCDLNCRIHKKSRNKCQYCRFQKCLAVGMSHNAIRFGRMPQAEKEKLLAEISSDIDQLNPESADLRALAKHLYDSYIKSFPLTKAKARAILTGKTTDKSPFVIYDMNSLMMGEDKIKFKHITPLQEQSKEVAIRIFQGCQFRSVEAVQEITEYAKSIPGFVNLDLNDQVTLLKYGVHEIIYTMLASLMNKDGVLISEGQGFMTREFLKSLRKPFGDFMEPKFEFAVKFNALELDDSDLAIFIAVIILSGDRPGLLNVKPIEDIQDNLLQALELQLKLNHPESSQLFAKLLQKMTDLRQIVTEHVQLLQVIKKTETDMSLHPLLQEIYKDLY

Turning to `C=CC(C)(O)CCC=C(C)C` (stereo not given), the Potency in assay [1] was > 92 µM (inactive). Further, the result in assay [2], in assay [3], in assay [4], in assay [5], in assay [6] and in [7] was inactive. The result in assay [9], in assay [10], in [11], in assay [13], in assay [14] and in assay [19] was inactive. Besides, the Potency entry in [8] and in assay [18] was “inactive” each time. The max response is -15.4% and -5.89% in [12]; -4.18% and -11.2% in assay [15]; -7.55% (inactive) and -18.1% (inactive) in assay [16]; 2.77% (inactive) and 2.88% (inactive) in assay [20]. Also, the activity change % (negative = inhibition) in [17] is 22.9% (inactive) and 4.85% (inactive).

`COS(C)(=O)=O`: the Potency in [1] was > 92 µM (inactive). Besides, the compound was classed as inactive in assay [2], in [3], in [4], in assay [5], in assay [6] and in [7]. For the same compound, the result in assay [9], in assay [10], in assay [11], in assay [13], in [14] and in [19] was inactive. Moreover, the Potency entry in [8] and in assay [18] was “inactive” throughout. In addition, the max response in assay [12] is -12%; in [15], -12.9%; in assay [16], -3.69% (inactive); in [20], 0.398% (inactive). For the same compound, in [17], the activity change % (negative = inhibition) was 2.2% (inactive).

Turning to `C=C(C)[C@H]1CC=C(C)C(=O)C1`, the Potency in assay [1] was > 92 µM (inactive). Also, the result in assay [2], in [3], in assay [4], in [5], in assay [6] and in assay [7] was inactive. Further, the result in assay [9], in [10], in assay [11], in assay [13], in assay [14] and in assay [19] was inactive. The Potency result in assay [8] and in assay [18] was “inactive” each time. Also, the max response is 2.29% and 4.34% in [12]; -6.91% and -9.16% in [15]; 30% (inactive) and -16.7% (inactive) in assay [16]; -2.55% (inactive) and 3.05% (inactive) in assay [20]. The activity change % (negative = inhibition) in assay [17] is 1.99% (inactive).

In the case of `Cc1occc(=O)c1O`, the Potency in [1] was > 92 µM (inactive). Also, the call in assay [2], in [3], in assay [4], in assay [5], in assay [6] and in assay [7] was inactive. Also, the result in assay [9], in assay [10], in [11], in assay [13], in assay [14] and in [19] was inactive. Moreover, the Potency entry in assay [8] and in assay [18] was “inactive” in each case. The max response is -12.3% in [12], -0.914% in assay [15], -8.46% (inactive) in [16] and 3.86% (inactive) in [20]. Moreover, the activity change % (negative = inhibition) in assay [17] was -20.8% (inactive).

The values above are taken from PubChem BioAssay (NCATS).
